Activity calls are given as the source filed them.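 How the source made its calls, unless noted: active means compound raises insulin release from rat beta cells at 5 mM glucose, no numeric limit stated; inactive means the rest.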
Key:
[1] = stimulators of nuclear beta-catenin in C2C12, primary screen, imaging, WNT3A-conditioned medium, mouse C2C12, NPC library (AID 1117326; in the data active means nuclear beta-catenin stimulation mostly above about 4.2%, no sharp cut-off; inactive means mostly below about 10%; further: reference of the scale not given here); details: stronger effect = higher value
[2] = stimulators of insulin release from INS-1E, primary screen, cell-based, 5 mM glucose, NPC library (AID 1117329); details: rat INS-1E insulin secretion, at 10 µM, stronger effect = higher value; further: reference of the scale not given here
[3] = growth inhibition of GSK3B-pretreated HCT116 cells – cell-based, CellTiter-Glo, 0.2 to 20 µM (AID 1117336;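 active means compounds lowering colon cancer cell viability after pretreatment blocking the GSK3B kinase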); details: HCT116 viability after GSK3B inhibitor, at 20 µM, stronger effect = higher value
[4] = inhibition of endothelial tube formation, primary screen, imaging, VEGF stimulated, CD31 staining, tube area, NPC library (AID 1117340;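 active means compound that reduces growth-factor-driven endothelial tube area in a mixed cell culture, no cutoff stated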); details: VEGF-stimulated ADSC/ECFC co-culture, at 10 µM, stronger effect = higher value
[5] = glucagon-like peptide 1 release enhancers, primary assay, NCI-H716 cell line, NPC library (AID 1117341;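 active means compound raises GLP1 secretion from the human gut endocrine cells, with no numeric limit stated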; further: reference of the scale not given here); details: NCI-H716 cells, at 10 µM, stronger effect = higher value
[6] = HCT116 colon cancer cell growth inhibition, primary screen, CellTiter-Glo luminescence, NPC library (AID 1117342;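 active means compounds that lower survival of HCT116 colon cancer cells in the luminescence readout, no numeric limit stated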); details: at 20 µM (top of the series)
[7] = CellTiter-Glo luminescent readout of SW480 viability loss, NPC library primary (AID 1117343;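 active means compounds that lower viability of the colon cancer cells in the luminescence readout, with no numeric limit stated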); details: CellTiter-Glo luminescence; at 20 µM (top of the series)
[8] = decreased DLD-1 cellular survival, CellTiter-Glo luminescent readout, NPC compound collection, primary HTS (AID 1117346;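 active means compounds that lower survival of DLD-1 colon cancer cells in the luminescence readout, no cutoff given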); details: DLD-1 viability, CellTiter-Glo luminescence; at 20 µM (top of the series)

CCCCC(=O)O[C@H]1CC[C@H]2[C@@H]3CCc4cc(O)ccc4[C@@H]3CC[C@]12C
active: viability decrease [3] 99.1% | tube area decrease [4] 108% | inhibition of viability [6] 91.3% | viability decrease (inhibition) [7] 103% | viability decrease (inhibition) [8] 74.4%
inactive: nuclear beta-catenin stimulation ([1]; at 10 µM) -0.4% | insulin secretion stimulation [2] 1.2% | GLP1 secretion stimulation [5] -4.2%
-0.3%: nuclear beta-catenin stimulation ([1]; stimulation, at 2 µM)

O=S1(=O)OC(c2ccc(O)cc2)(c2ccc(O)cc2)c2ccccc21
-1.3%: nuclear beta-catenin stimulation ([1]; stimulation, at 2 µM)
inactive: nuclear beta-catenin stimulation ([1]; at 10 µM) 0.1% | insulin secretion stimulation [2] 0.55% | viability decrease [3] 12.4% | tube area decrease [4] 2.5% | GLP1 secretion stimulation [5] -0.4% | inhibition of viability [6] 38.7% | viability decrease (inhibition) [7] -9.3% | viability decrease (inhibition) [8] 42.9%

CCOC(=O)CN1CCCC1=O
inactive: nuclear beta-catenin stimulation ([1]; at 10 µM) 1.9% | insulin secretion stimulation [2] 2.1% | viability decrease [3] 1.1% | tube area decrease [4] -17.2% | GLP1 secretion stimulation [5] -1.8% | viability decrease (inhibition) [7] -15.1% | viability decrease (inhibition) [8] 1%
21%: nuclear beta-catenin stimulation ([1]; stimulation, at 2 µM)
active: inhibition of viability [6] -0.8%

Cc1cn([C@H]2C[C@H](F)[C@@H](CO)O2)c(=O)[nH]c1=O
inactive: nuclear beta-catenin stimulation ([1]; at 10 µM) 9.9% | insulin secretion stimulation [2] 0.2% | viability decrease [3] -4.5% | tube area decrease [4] 20.7% | GLP1 secretion stimulation [5] -4.5% | inhibition of viability [6] 1.4% | viability decrease (inhibition) [7] -3.5% | viability decrease (inhibition) [8] -8.7%
3.4%: nuclear beta-catenin stimulation ([1]; stimulation, at 2 µM)

OC1(c2ccccc2)CCNCC1
0.6%: nuclear beta-catenin stimulation ([1]; stimulation, at 2 µM)
inactive: nuclear beta-catenin stimulation ([1]; at 10 µM) 0.2% | insulin secretion stimulation [2] -0.5% | viability decrease [3] 6% | tube area decrease [4] -1% | GLP1 secretion stimulation [5] 6.9% | inhibition of viability [6] 12.8% | viability decrease (inhibition) [7] 5.3% | viability decrease (inhibition) [8] 11.1%

CN1C(CSCC(F)(F)F)Nc2cc(Cl)c(S(N)(=O)=O)cc2S1(=O)=O (stereo unspecified)
-1.1%: nuclear beta-catenin stimulation ([1]; stimulation, at 2 µM)
inactive: nuclear beta-catenin stimulation ([1]; at 10 µM) -0.4% | insulin secretion stimulation [2] 6.7% | viability decrease [3] -2.8% | tube area decrease [4] -10.7% | GLP1 secretion stimulation [5] 1.3% | inhibition of viability [6] 30.1% | viability decrease (inhibition) [7] -4.4% | viability decrease (inhibition) [8] -7.1%

CSCC[C@H](N)C(=O)O
inactive: nuclear beta-catenin stimulation ([1]; at 10 µM) 1.9% | insulin secretion stimulation [2] 0.5% | viability decrease [3] -8.1% | tube area decrease [4] 2.3% | GLP1 secretion stimulation [5] -2.6% | inhibition of viability [6] 0.5% | viability decrease (inhibition) [7] 0.4% | viability decrease (inhibition) [8] -6%
1.3%: nuclear beta-catenin stimulation ([1]; stimulation, at 2 µM)

[O-][n+]1ccccc1SSc1cccc[n+]1[O-]
34%: nuclear beta-catenin stimulation ([1]; stimulation, at 2 µM)
active: nuclear beta-catenin stimulation ([1]; at 10 µM) 78.1% | viability decrease [3] 51% | tube area decrease [4] 103% | inhibition of viability [6] 51.9%
inactive: insulin secretion stimulation [2] -0.2% | GLP1 secretion stimulation [5] 15.1% | viability decrease (inhibition) [7] -68.5% | viability decrease (inhibition) [8] 1.15%

CC(C)[N+](C)(C)CC(O)COc1cccc2ccccc12 (stereo unspecified)
inactive: nuclear beta-catenin stimulation ([1]; at 10 µM) -2.3% | insulin secretion stimulation [2] 2.4% | viability decrease [3] 7.2% | tube area decrease [4] -21% | GLP1 secretion stimulation [5] 3% | inhibition of viability [6] 34.1% | viability decrease (inhibition) [7] -0.7% | viability decrease (inhibition) [8] 5.7%
-0.7%: nuclear beta-catenin stimulation ([1]; stimulation, at 2 µM)

Source: PubChem BioAssay
